Test results taken from PubChem BioAssay (Tox21).
“And” between values parts separate entries of the source, which are not always exact repeats. Equal entries are not always repeated. Inconclusive results are not listed. Where a call stands in place of a potency, no number is given. The source made the active and inactive calls. Unless noted, the call rests on the fitted dose curve; in most records, active means well fitted curve in the direction sought with a large enough effect in the repeat runs; inconclusive means weak or mixed curves; inactive means no such curve, though single readings can be large; an effect the other way counts as inactive or inconclusive.

Columns and labels:
[1] = qHTS assay to identify small molecule antagonists of the thyroid receptor (TR) signaling pathway - cell viability counter screen (AID 743064); further: nearly all actives have a fitted effect of over 50% in size; further: potency means the concentration at half of the fitted maximal effect
Summary of the method: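 Plate GH3.TRE-Luc cells; incubate 4 h at 37 °C; add compound, then T3 to 1 nM final; incubate 23.5 h; add CellTiter-Fluor; incubate 30 min at 37 °C, 5% CO2; read fluorescence.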

[2] = qHTS assay to identify small molecule antagonists of the thyroid receptor (TR) signaling pathway (AID 743065); further: nearly all actives have a fitted effect of over 55% in size; further: potency means the concentration at half of the fitted maximal effect
Summary of the method: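 GH3.TRE-Luc rat pituitary cells carrying two TR response elements driving luciferase were plated for 4 h, given compound plus 1 nM T3 (final), and incubated 23.5 h at 37 C. ONE-Glo luminescence measured reporter inhibition; CellTiter-Fluor fluorescence tracked cytotoxicity.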

[3] = test system: thyroid hormone receptor (rat, GH3 cells); assay: qHTS assay to identify small molecule agonists of the thyroid receptor (TR) signaling pathway (AID 743066; calls by dose curve)
[4] = qHTS assay to identify small molecule antagonists of the estrogen receptor alpha (ER-alpha) signaling pathway - cell viability counter screen (AID 743074; calls by dose curve;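 further: HEK293 cells carrying ER-alpha-UAS-bla reporter stimulated with 17beta-estradiol; nearly all actives have a fitted effect of over 45% in size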)
[5] = qHTS assay to identify small molecule antagonists of the estrogen receptor alpha (ER-alpha) signaling pathway using the BG1 cell line - cell viability counter screen (AID 743081);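 further: compound given together with 17beta-estradiol as the ER stimulus; nearly all actives have a fitted effect of over 45% in size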
Aromatase (Homo sapiens) = Aromatase (Homo sapiens) (UniProt P11511); assay: qHTS assay to identify aromatase inhibitors (AID 743083); further: nearly all actives have a fitted effect of over 55% in size
Aromatase (Homo sapiens), sequence (P11511 whole entry, looked up): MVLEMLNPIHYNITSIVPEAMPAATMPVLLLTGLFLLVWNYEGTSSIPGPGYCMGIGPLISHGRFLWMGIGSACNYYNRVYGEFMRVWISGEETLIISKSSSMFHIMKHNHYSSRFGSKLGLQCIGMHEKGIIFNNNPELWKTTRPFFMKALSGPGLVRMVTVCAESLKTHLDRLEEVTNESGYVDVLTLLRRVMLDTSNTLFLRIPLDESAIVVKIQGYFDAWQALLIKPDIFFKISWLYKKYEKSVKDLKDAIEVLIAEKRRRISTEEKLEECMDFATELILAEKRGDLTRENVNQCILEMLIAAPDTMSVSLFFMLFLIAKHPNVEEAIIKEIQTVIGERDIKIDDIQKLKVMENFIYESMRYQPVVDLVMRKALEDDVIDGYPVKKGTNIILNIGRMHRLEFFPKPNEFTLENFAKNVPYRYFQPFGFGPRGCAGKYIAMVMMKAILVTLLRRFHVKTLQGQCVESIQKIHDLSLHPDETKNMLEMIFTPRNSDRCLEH

[6] = target: Estrogen receptor (Homo sapiens) (UniProt P03372); assay: qHTS assay to identify small molecule agonists of the estrogen receptor alpha (ER-alpha) signaling pathway (AID 743075; calls by dose curve;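 further: HEK293 GripTite cells with ER-alpha and UAS-driven beta-lactamase reporter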)
Estrogen receptor (Homo sapiens), sequence (P03372 whole entry, looked up): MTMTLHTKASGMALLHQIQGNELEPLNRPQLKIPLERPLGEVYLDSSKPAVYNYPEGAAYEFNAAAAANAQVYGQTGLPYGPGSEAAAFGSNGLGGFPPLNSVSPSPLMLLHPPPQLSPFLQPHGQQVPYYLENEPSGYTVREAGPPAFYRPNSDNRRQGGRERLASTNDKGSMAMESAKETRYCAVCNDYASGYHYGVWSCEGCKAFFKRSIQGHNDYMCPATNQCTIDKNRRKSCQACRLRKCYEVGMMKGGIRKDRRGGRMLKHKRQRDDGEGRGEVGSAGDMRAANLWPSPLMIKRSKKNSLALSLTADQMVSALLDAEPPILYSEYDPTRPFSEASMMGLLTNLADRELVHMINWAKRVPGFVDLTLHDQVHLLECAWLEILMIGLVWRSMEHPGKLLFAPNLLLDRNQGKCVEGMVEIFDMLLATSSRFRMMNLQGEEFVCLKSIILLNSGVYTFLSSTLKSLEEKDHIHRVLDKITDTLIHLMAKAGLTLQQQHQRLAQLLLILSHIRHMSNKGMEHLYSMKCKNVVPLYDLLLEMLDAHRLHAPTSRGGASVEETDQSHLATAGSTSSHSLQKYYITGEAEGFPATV

[7] = target: Estrogen receptor (Homo sapiens) (UniProt P03372); assay: qHTS assay to identify small molecule agonists of the estrogen receptor alpha (ER-alpha) signaling pathway using the BG1 cell line (AID 743079); settings: BG1Luc4E2 cells, ERE-luciferase agonist, 22 h; activation: at 70.3 µM (top of the series); further: nearly all actives have a fitted effect of over 20% in size; further: potency means the concentration at half of the fitted maximal effect
[8] = qHTS assay to identify small molecule antagonists of the estrogen receptor alpha (ER-alpha) signaling pathway using the BG1 cell line (AID 743080; calls by dose curve;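 further: BG1 cells stimulated with 17beta-estradiol alongside compound; nearly all actives have a fitted effect of over 25% in size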; further: potency means the concentration at half of the fitted maximal effect)
Summary of the method: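 BG1-Luc-4E2 cells (endogenous full-length ER-alpha, stable 4×ERE-luciferase) were starved 5 days in phenol-red-free medium with 10% charcoal-stripped FBS, plated 24 h, then given compound plus 17beta-estradiol for 21.5 h at 37 C; ONE-Glo luminescence read after 30 min.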

Row | SMILES | Potency [1] | Potency [2] | outcome [3] | Potency [4] | Potency [5] | Potency (Aromatase (Homo sapiens)) | Potency [6] | Potency [7] | Potency [8]
1 | c1cnc2c(n1)CCCC2 | inactive | inactive | inactive | inactive | inactive | inactive | – | – | –
2 | CC1C2CC(CC2C2CCCC(O)C2)C1(C)C (configuration not stated) | inactive | inactive | inactive | inactive | inactive | – | – | – | –
3 | CN1CCN(CCCN2c3ccccc3Sc3ccc(S(=O)(=O)N(C)C)cc32)CC1 | 14.3 µM (active) | 11.4 µM (active) | inactive | inactive | inactive | inactive | – | – | –
4 | CCCCC(CC)CNCC(CC)CCCC (configuration not stated) | inactive | inactive | inactive | inactive | inactive | – | – | – | –
5 | CCCC(=O)O[C@]1(C(=O)COC(=O)CC)CC[C@H]2[C@@H]3CCC4=CC(=O)CC[C@]4(C)[C@H]3[C@@H](O)C[C@@]21C | inactive | inactive | inactive | inactive | inactive | inactive | inactive | – | –
6 | CC1CC(O)CC(C)(C)C1 (configuration not stated) | inactive | inactive | inactive | inactive | inactive | inactive | – | – | –
7 | COCc1c(C(C)C)nc(C(C)C)c(/C=C/[C@@H](O)C[C@@H](O)CC(=O)O)c1-c1ccc(F)cc1 | inactive | 11.9 µM (active) | inactive | inactive | inactive | – | – | 11.9 µM (active) | –
8 | Oc1cc(O)c(Cl)cc1Cl | inactive | inactive | inactive | inactive | inactive | inactive | inactive | inactive | inactive
9 | NCC1CCCC(CN)C1 (configuration not stated) | inactive | inactive | inactive | inactive | inactive | inactive | – | – | –
10 | CC(=N\O)/C(C)=N/O | inactive | inactive | inactive | inactive | inactive | inactive | – | – | –
11 | Cc1ccc(Nc2nccc(N(C)c3ccc4c(C)n(C)nc4c3)n2)cc1S(N)(=O)=O | inactive | 6.68 µM (active) | inactive | – | – | – | inactive | – | –
12 | CCOC(=O)[C@@H](C)Oc1ccc(Oc2nc3ccc(Cl)cc3o2)cc1 | inactive | inactive | inactive | inactive | inactive | inactive | – | – | –
13 | Fc1c(F)c(F)c(Br)c(F)c1F | inactive | inactive | inactive | inactive | inactive | – | – | – | –
14 | CC(C)CCCCCOC(=O)CCCCC(=O)OCCCCCC(C)C | inactive | inactive | inactive | inactive | inactive | inactive | – | – | –
15 | O=C(CCCCCCC(=O)Nc1ccccc1)NO | 3.35 µM (active) and 2.11 µM (active) | 2.11 µM (active) and 2.66 µM (active) | inactive | inactive | inactive | – | inactive | – | 5.96 µM (active) and 4.22 µM (active)
16 | CC1=CC(=O)CC(C)(C)C1(O)/C=C/C(C)=C\C(=O)O (configuration not stated) | inactive | inactive | inactive | inactive | inactive | inactive | – | – | –
17 | CCCCC(=O)O[C@]1(C(=O)CO)CC[C@H]2[C@@H]3CCC4=CC(=O)CC[C@]4(C)[C@H]3[C@@H](O)C[C@@]21C | inactive | inactive | inactive | inactive | inactive | inactive | – | inactive | –

Row | SMILES | Potency [1] | Potency [2] | outcome [3] | Potency [4] | Potency [5] | Potency (Aromatase (Homo sapiens)) | Potency [6] | Potency [7] | Potency [8]
18 | CCCCN(CCCC)CCCOC(=O)c1ccc(N)cc1 | inactive | inactive | inactive | inactive | – | inactive | – | – | –
19 | C/C=C(\C)C(=O)OCCC(C)CCC=C(C)C (configuration not stated) | inactive | inactive | inactive | inactive | inactive | – | – | – | –
20 | CCCCCCCCSCCO | inactive | inactive | inactive | inactive | inactive | inactive | – | – | –
21 | CCC(C)=O | inactive | inactive | inactive | inactive | inactive | – | – | – | –
22 | CC1CC(=O)NN=C1c1ccc(NCC(C)(C)NCC(O)COc2cc(Cl)ccc2C#N)cc1 (configuration not stated) | inactive | inactive | inactive | inactive | inactive | inactive | inactive | inactive | inactive
23 | C=CC(=C)CCCC(C)(C)OC(C)=O | inactive | inactive | inactive | inactive | inactive | inactive | – | – | –
24 | O=C(C(=O)c1ccccc1)c1ccccc1 | inactive | inactive | inactive | inactive | inactive | – | – | – | –
25 | CO[C@H]1O[C@H](CO)[C@@H](O)[C@H](O)[C@H]1O | inactive | inactive | inactive | inactive | inactive | inactive | – | – | –
26 | Cc1ccc(S(=O)(=O)NC2CCCCC2)cc1 | inactive | inactive | inactive | inactive | inactive | inactive | inactive | – | 68.1 µM (active)
27 | Nc1nccs1 | inactive | inactive | inactive | inactive | inactive | inactive | – | – | –
28 | CCCCCCOC(=O)CCCCCCCC(=O)OCCCCCC | inactive | inactive | inactive | inactive | inactive | – | – | – | –
29 | CC(C)(C)C(=O)O | inactive | inactive | inactive | inactive | inactive | inactive | – | – | –
30 | CC(C)c1nnc2ccc(-c3ocnc3-c3cc(F)ccc3F)cn12 | inactive | inactive | inactive | inactive | inactive | inactive | inactive | – | 54.5 µM (active)
31 | CC(=O)[C@H]1CC[C@H]2[C@@H]3C[C@H](C)C4=CC(=O)CC[C@]4(C)[C@H]3[C@@H](O)C[C@]12C | inactive | inactive | inactive | inactive | inactive | inactive | – | – | –
32 | CC1(C)C(=O)N(Br)C(=O)N1Cl | inactive | inactive | inactive | inactive | inactive | inactive | – | – | –
33 | Cc1c(C(=O)NN2CCCCC2)nn(-c2ccc(Cl)cc2Cl)c1-c1ccc(Cl)cc1 | 16.8 µM (active) | 11.9 µM (active) | – | – | inactive | inactive | inactive | inactive | inactive
